Results taken from PubChem BioAssay AID1159580 (chemical genetic matrix, 2015).
The campaign covered roughly 5,500 compounds. About 2,000 (36%) were called active. Inconclusive results (about 18%) are left out. Cut-off read from the data, not from the text of the source: active = normalized growth mostly below about 0.91 (no sharp cut-off); inconclusive = no clear call, values can overlap the other calls; inactive = mostly above about 0.92. This is one part of the list.

Experiment: chemical genetic growth profiling, strain panel (AID 1159580);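 note: tested at 20 µM; growth read once vehicle control cultures reached saturation at 30 °C; 1 = growth at the plate median or of vehicle wells; lower values mean less growth of the strain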
Conditions: growth OD

Measured: normalized growth

NC(Cc1c[nH]c2ccccc12)C(=O)O (configuration not stated)
inactive: S. cerevisiae deletion strains, locus YJR075W, strain HOC1, stronger effect = lower value 1 | S. cerevisiae deletion strains, locus YKL009W, strain mrt4, stronger effect = lower value 1.01 | S. cerevisiae deletion strains, locus YKL068W, stronger effect = lower value 0.99 | S. cerevisiae deletion strains, locus YKL085W, strain MDH1 (second series), stronger effect = lower value 1.02 | S. cerevisiae deletion strains, locus YKL085W, strain MDH1, stronger effect = lower value 1.02 | S. cerevisiae deletion strains, locus YKL160W, strain elf1, stronger effect = lower value 1.02 | S. cerevisiae deletion strains, locus YKL190W, strain CNB1, stronger effect = lower value 0.989 | S. cerevisiae deletion strains, locus YKR001C, strain vps1, stronger effect = lower value 1 | S. cerevisiae deletion strains, locus YKR026C, strain gcn3, stronger effect = lower value 1.02 | S. cerevisiae deletion strains, locus YKR091W, strain srl3, stronger effect = lower value 1.02 | S. cerevisiae deletion strains, locus YLL001W, strain dnm1, stronger effect = lower value 1.02 | S. cerevisiae deletion strains, locus YLL026W, stronger effect = lower value 1.02 | S. cerevisiae deletion strains, locus YLL041C, strain sdh2, stronger effect = lower value 1.01 | S. cerevisiae deletion strains, locus YLR027C, strain aat2, stronger effect = lower value 1.01 | S. cerevisiae deletion strains, locus YLR039C, strain RIC1, stronger effect = lower value 0.991 | S. cerevisiae deletion strains, locus YLR058C, strain SHM2, stronger effect = lower value 0.975 | S. cerevisiae deletion strains, locus YLR102C, strain apc9, stronger effect = lower value 0.992 | S. cerevisiae deletion strains, locus YLR113W, strain HOG1, stronger effect = lower value 0.969 | S. cerevisiae deletion strains, locus YLR221C, strain rsa3, stronger effect = lower value 1.01 | S. cerevisiae deletion strains, locus YLR258W, strain gsy2, stronger effect = lower value 1.01 | S. cerevisiae deletion strains, locus YLR262C, strain YPT6 (second series), stronger effect = lower value 1.03 | S. cerevisiae deletion strains, locus YLR262C, strain YPT6, stronger effect = lower value 0.962 | S. cerevisiae deletion strains, locus YLR268W, strain sec22, stronger effect = lower value 1.02 | S. cerevisiae deletion strains, locus YLR320W, strain mms22, stronger effect = lower value 0.995 | S. cerevisiae deletion strains, locus YLR330W, strain CHS5, stronger effect = lower value 0.99 | S. cerevisiae deletion strains, locus YLR342W, strain FKS1 (second series), stronger effect = lower value 1.03 | S. cerevisiae deletion strains, locus YLR342W, strain FKS1, stronger effect = lower value 1.02 | S. cerevisiae deletion strains, locus YLR357W, strain rsc2, stronger effect = lower value 1.04 | S. cerevisiae deletion strains, locus YLR370C, strain arc18, stronger effect = lower value 1.02 | S. cerevisiae deletion strains, locus YLR371W, strain rom2, stronger effect = lower value 0.991 | S. cerevisiae deletion strains, locus YLR384C, strain iki3, stronger effect = lower value 1.02 | S. cerevisiae deletion strains, locus YLR418C, strain cdc73, stronger effect = lower value 1.04 | S. cerevisiae deletion strains, locus YML016C, strain PPZ1, stronger effect = lower value 0.989 | S. cerevisiae deletion strains, locus YML032C, strain rad52, stronger effect = lower value 0.992 | S. cerevisiae deletion strains, locus YML120C, strain ndi1, stronger effect = lower value 1.01 | S. cerevisiae deletion strains, locus YML124C, strain tub3, stronger effect = lower value 0.997 | S. cerevisiae deletion strains, locus YMR058W, strain fet3, stronger effect = lower value 1.02 | S. cerevisiae deletion strains, locus YMR078C, strain ctf18, stronger effect = lower value 0.979 | S. cerevisiae deletion strains, locus YMR125W, strain sto1, stronger effect = lower value 1.03 | S. cerevisiae deletion strains, locus YMR129W, stronger effect = lower value 1.02 | S. cerevisiae deletion strains, locus YMR205C, strain PFK2, stronger effect = lower value 1.03 | S. cerevisiae deletion strains, locus YMR223W, strain ubp8, stronger effect = lower value 1 | S. cerevisiae deletion strains, locus YMR231W, strain pep5, stronger effect = lower value 1.02 | S. cerevisiae deletion strains, locus YMR263W, strain SAP30, stronger effect = lower value 0.983 | S. cerevisiae deletion strains, locus YMR307W, strain GAS1, stronger effect = lower value 1.08 | S. cerevisiae deletion strains, locus YNL067W, strain RPL9B, stronger effect = lower value 0.992 | S. cerevisiae deletion strains, locus YNL071W, strain lat1, stronger effect = lower value 1.02 | S. cerevisiae deletion strains, locus YNL128W, strain TEP1, stronger effect = lower value 0.975 | S. cerevisiae deletion strains, locus YNL153C, strain GIM3, stronger effect = lower value 0.992 | S. cerevisiae deletion strains, locus YNL183C, strain NPR1, stronger effect = lower value 0.941 | S. cerevisiae deletion strains, locus YNL209W, strain ssb2, stronger effect = lower value 1.03 | S. cerevisiae deletion strains, locus YNL233W, strain BNI4, stronger effect = lower value 0.999 | S. cerevisiae deletion strains, locus YNL248C, strain rpa49, stronger effect = lower value 1.02 | S. cerevisiae deletion strains, locus YNL250W, strain rad50, stronger effect = lower value 0.975 | S. cerevisiae deletion strains, locus YNL271C, strain bni1, stronger effect = lower value 1.01 | S. cerevisiae deletion strains, locus YNL298W, strain CLA4, stronger effect = lower value 0.995 | S. cerevisiae deletion strains, locus YNL307C, strain MCK1, stronger effect = lower value 0.991 | S. cerevisiae deletion strains, locus YNL322C, strain KRE1 (second series), stronger effect = lower value 1.02 | S. cerevisiae deletion strains, locus YNL322C, strain KRE1, stronger effect = lower value 0.989 | S. cerevisiae deletion strains, locus YNR049C, strain mso1, stronger effect = lower value 1.02 | S. cerevisiae deletion strains, locus YNR052C, strain pop2, stronger effect = lower value 0.991 | S. cerevisiae deletion strains, locus YOL006C, strain TOP1, stronger effect = lower value 1.03 | S. cerevisiae deletion strains, locus YOL012C, strain htz1 2.02 | S. cerevisiae deletion strains, locus YOL147C, strain pex11, stronger effect = lower value 0.998 | S. cerevisiae deletion strains, locus YOR001W, strain rrp6, stronger effect = lower value 0.992 | S. cerevisiae deletion strains, locus YOR061W, strain CKA2, stronger effect = lower value 0.973 | S. cerevisiae deletion strains, locus YOR069W, strain VPS5, stronger effect = lower value 0.991 | S. cerevisiae deletion strains, locus YOR070C, strain gyp1, stronger effect = lower value 1.02 | S. cerevisiae deletion strains, locus YOR080W, strain dia2, stronger effect = lower value 1.02 | S. cerevisiae deletion strains, locus YOR083W, strain WHI5, stronger effect = lower value 1.01 | S. cerevisiae deletion strains, locus YOR106W, strain vam3, stronger effect = lower value 1 | S. cerevisiae deletion strains, locus YOR136W, strain idh2, stronger effect = lower value 0.992 | S. cerevisiae deletion strains, locus YOR144C, strain elg1, stronger effect = lower value 1 | S. cerevisiae deletion strains, locus YOR184W, strain ser1, stronger effect = lower value 1 | S. cerevisiae deletion strains, locus YOR231W, strain MKK1, stronger effect = lower value 0.946 | S. cerevisiae deletion strains, locus YOR265W, strain rbl2, stronger effect = lower value 1.01 | S. cerevisiae deletion strains, locus YOR270C, strain vph1, stronger effect = lower value 1.04 | S. cerevisiae deletion strains, locus YOR290C, strain snf2, stronger effect = lower value 1.01 | S. cerevisiae deletion strains, locus YOR316C, strain cot1, stronger effect = lower value 0.981 | S. cerevisiae deletion strains, locus YPL051W, strain arl3, stronger effect = lower value 1.01 | S. cerevisiae deletion strains, locus YPL055C, strain LGE1, stronger effect = lower value 0.981 | S. cerevisiae deletion strains, locus YPL078C, strain atp4, stronger effect = lower value 1.01 | S. cerevisiae deletion strains, locus YPL106C, strain sse1, stronger effect = lower value 1.02 | S. cerevisiae deletion strains, locus YPL240C, strain hsp82, stronger effect = lower value 1.02 | S. cerevisiae deletion strains, locus YPL241C, strain CIN2, stronger effect = lower value 0.995 | S. cerevisiae deletion strains, locus YPL256C, strain CLN2, stronger effect = lower value 0.963 | S. cerevisiae deletion strains, locus YPR119W, strain clb2, stronger effect = lower value 0.996 | S. cerevisiae deletion strains, locus YPR141C, strain kar3, stronger effect = lower value 0.985 | S. cerevisiae deletion strains, locus YPR163C, strain tif3, stronger effect = lower value 0.998 | S. cerevisiae deletion strains, locus YPR167C, strain met16, stronger effect = lower value 1 | S. cerevisiae deletion strains, strain wtn01, stronger effect = lower value 0.984 | S. cerevisiae strains, strain wild type, stronger effect = lower value 0.997
